Measured values as given in PubChem BioAssay AID686979 (National Center for Advancing Translational Sciences (NCATS), 2013).
The whole screen tested about 420,000 compounds, of which about 50,000 (12%) were called active. Inconclusive results (about 26%) are left out. The list comes from a sample in which actives are over-represented; it also holds similar structures and randomly drawn compounds. A number with no mark means an inactive call. Calls follow the shape of the dose curve; as a rule, active = well fitted inhibition curve with a large enough effect; inconclusive = small, poorly fitted or top-dose-only effect; inactive = flat fitted curve, though single readings scatter.

Assay: qHTS for Inhibitors of human tyrosyl-DNA phosphodiesterase 1 (TDP1): qHTS in cells in presence of CPT; also: nearly all actives have a fitted effect of over 55% in size
Details: chicken DT40 Tdp1-/-;hTDP1 cells + 20 nM CPT, ATP luminescence, 48 h; series mostly up to 46.2 µM; activity change, negative = growth inhibition: at the top concentration
In short: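 Chicken DT40 Tdp1-/- cells stably complemented with human TDP1 were seeded at 400 cells/well in medium containing 20 nM camptothecin, exposed to pin-transferred compounds, and grown at 37 °C for at least 48 hr. Viability was read as ATP luminescence.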
% is scaled to controls: 0 for no effect and ±100 for the full control effect; potency is read from the fitted curve at half-maximal effect.

In order of rising “activity change, negative = growth inhibition” value:
1. Cc1ccc(O/C=C2\OC(=O)c3ccccc32)cc1  -28%
2. Cc1ccc(-c2nn(-c3ccccc3)cc2C(=O)Nc2cccc(S(=O)(=O)N3CCOCC3)c2)cc1  -25.5%
3. CC(=O)Nc1ccc(NC(=O)C2CCCN2S(=O)(=O)c2cccc(C(F)(F)F)c2)cc1 (stereo unspecified)  -24.5%
4. CN(Cc1ccccc1Cl)C(=O)C1CCC(=O)N(CCc2cccc(F)c2)C1 (stereo unspecified)  -24%
5. O=C(O)c1ccc(NC(=O)c2ccc(COc3ccc(Cl)cc3)o2)cc1  -22.3%
6. CC1(C)[C@@H]2CC[C@@]1(C)[C@H](OC(=O)CSC#N)C2  -22.1%
7. COc1ccccc1N1CC(C(=O)Nc2ccc(S(=O)(=O)N3CCOCC3)cc2)CC1=O (stereo unspecified)  -22%
8. O=C(OCC1OC(Oc2ccc(O)cc2)C(O)C(O)C1O)c1ccccc1 (stereo unspecified)  -20%
9. COC(=O)c1cn(-c2ccccc2)nc1-c1cccnc1  -18.1%
10. COc1ccc(Cl)cc1NC(=O)C1CC(=O)N(c2ccc(F)cc2)C1 (stereo unspecified)  -17.6%
11. Cc1ccc(S(=O)(=O)n2cnc3ccccc32)c(C)c1  -14%
12. Cc1ccc(NC(=S)N(Cc2ccco2)C(C)c2cccs2)cc1 (stereo unspecified)  -11.9%
13. COc1cccc2cc(C(N)=O)/c(=N\NC(=O)c3ccccc3)oc12  -11%
14. CCc1nnc(NC(=O)C2CCCN2S(=O)(=O)c2ccccc2)s1 (stereo unspecified)  -10.1%
15. O=C(O)/C=C/c1cn(-c2ccccc2)nc1-c1cccs1  -7.54%
16. COc1ccc(OCC(=O)N2CCN(C(=O)COc3ccccc3)CC2)cc1  -6.66%
17. CCN(CC)S(=O)(=O)c1ccc2nc(COC(=O)c3n[nH]c4ccccc34)[nH]c2c1  -5.88%
18. Cc1ccc(-n2c(C)nnc2SCC(=O)NC2CC2)cc1  -4.64%
19. O=CN1CCN(C(=O)c2ccc3c(c2)OCO3)CC1  -4.43%
20. Cc1c(CCC(=O)N[C@@H](CC(C)C)C(=O)O)c(=O)oc2c(C)c3oc4c(c3cc12)CCCC4  -3.78%
21. CCOc1ccc(OCc2ccc(C(=O)N(C)c3ccccc3)o2)cc1  -3.27%
22. CCCCNC(=O)c1ccc(-n2c(=S)[nH]c3ccccc3c2=O)cc1  -3.14%
23. CCCC(C)C(=O)Nc1ccc(NC(C)=O)cc1 (stereo unspecified)  -2.66%
24. Cc1ccc(C)c(S(=O)(=O)n2cnc3ccccc32)c1  -2.59%
25. CC(=O)Oc1ccc2c(=O)oc(-c3ccc([N+](=O)[O-])cc3)nc2c1  -2.32%
26. CCCn1c(N)c(N(CCOC)C(=O)C2CCCC2)c(=O)[nH]c1=O  -2%
27. COc1cccc(/C=N/Nc2ccc(Cl)nn2)c1  -1.57%
28. CCCOc1ccc(Cc2c(O)nc(N)[nH]c2=O)cc1C  -0.484%
29. Cc1ccc(S(=O)(=O)Nc2ccccc2CNc2c(C)n(C)n(-c3ccccc3)c2=O)cc1  0.158%
30. CC(C)N(C(=O)Cn1c(SCC(=O)N2CCN(c3ccccc3)CC2)nc2ccccc21)C(C)C  0.282%
31. N#Cc1c(NC(=O)c2ccc(N3CCOCC3)c([N+](=O)[O-])c2)sc2c1CCCC2  0.828%
32. O=C(c1cn(-c2ccccc2)nc1-c1cccnc1)N1CCCCC1  0.912%
33. Fc1ccccc1Cc1ccc(Cl)nn1  1.4%
34. CC1(C(=O)O)CCCN(C(=O)/C=C/c2ccccc2)C1 (stereo unspecified)  6.06%
35. N#Cc1ccc(S(=O)(=O)NCC(=O)OCC(=O)NCCc2ccccc2)cc1  7.05%
36. Cc1ccc(C(=O)O)cc1N1C(=O)CCCC1=O  9.25%
37. CCCCCCCN=C(C)c1ccccc1O  10.7%
38. COc1ccc(-c2nn(-c3ccccc3)cc2/C=C\C(=O)N2CCOCC2)cc1[N+](=O)[O-]  12.3%
39. Cc1ccc(F)cc1S(=O)(=O)Nc1cccc(C(=O)N2CCCC(C(N)=O)C2)c1 (stereo unspecified)  13.4%
40. Clc1ccc(N/N=C/c2cccs2)nn1  14.4%

In the case of `COc1ccc(S(=O)(=O)n2cnc3ccccc32)c(C)c1`, the Potency is reported as 18.4 µM (active).
For `CC(C)Cn1c(N2CCN(C(=O)/C=C/c3ccccc3)CC2)nc2ccccc21`, the Potency was 18.4 µM (active).
With `CN(C(=O)CN1CCN(c2cc(-c3ccc(OCc4ccccc4)cc3)ncn2)CC1)c1ccccc1` the Potency was 18.4 µM (active).
With `C/C(=N\Nc1ccc(Cl)nn1)c1ccccc1O` the Potency was 0.58 µM (active).
For `Oc1cccc(/C=N/Nc2ccc(Cl)nn2)c1O`, the Potency was 0.092 µM (active).
In the case of `COc1cc(OC)c(N2CC(C(=O)Nc3cc(Cl)ccc3N3CCOCC3)CC2=O)cc1Cl` (stereo unspecified), the Potency is reported as 3.66 µM (active).
With `CCc1ccc(NC(=O)C2CCCN2S(=O)(=O)c2ccc3nc(-c4ccccc4)[nH]c3c2)cc1` (stereo unspecified) the Potency was 23.1 µM (active).
In the case of `CCc1ccccc1NS(=O)(=O)c1ccc2nc(-c3ccccc3)[nH]c2c1`, the Potency is reported as 20.6 µM (active).
In the case of `O=C(O)c1ccc(NC(=O)c2cn(-c3ccccc3)nc2-c2ccc(Cl)cc2)cc1`, the Potency is reported as 20.6 µM (active).
With `COc1ccc(-c2nn(-c3ccccc3)cc2/C=C\C(=O)Nc2ccc(C(=O)O)cc2)cc1` the Potency was 23.1 µM (active).
For `O=C(NNC(=S)NC(=O)c1cn(-c2ccccc2)nc1-c1ccccc1)c1ccncc1`, the Potency was 14.6 µM (active).
